# In all, about 16,000 compounds went through this assay and about 5,100 (32%) were called active. Roughly 25% stayed inconclusive and do not appear here. The list shows a part of the results. A number with no mark means an inactive call. Calls come from the whole dose curve; as a rule, active = well fitted curve in the direction sought with a large enough effect; inconclusive = small, poorly fitted or top-dose-only effect, or effect the other way; inactive = no such curve, though single readings can be large or run the other way.
# Biological target: Cytochrome P450 3A4 (Homo sapiens) (UniProt P08684)
# Test: Cytochrome panel assay with activity outcomes
# Settings: recombinant CYP, pro-luciferin dealkylation, luminescence, p450-cyp3a4; series mostly up to 57.1 µM; activity, negative = inhibition: at the top concentration
# % is set by controls: 0 for no effect and ±100 for the full control effect.
# Cytochrome P450 3A4 (Homo sapiens), sequence (P08684 whole entry, looked up): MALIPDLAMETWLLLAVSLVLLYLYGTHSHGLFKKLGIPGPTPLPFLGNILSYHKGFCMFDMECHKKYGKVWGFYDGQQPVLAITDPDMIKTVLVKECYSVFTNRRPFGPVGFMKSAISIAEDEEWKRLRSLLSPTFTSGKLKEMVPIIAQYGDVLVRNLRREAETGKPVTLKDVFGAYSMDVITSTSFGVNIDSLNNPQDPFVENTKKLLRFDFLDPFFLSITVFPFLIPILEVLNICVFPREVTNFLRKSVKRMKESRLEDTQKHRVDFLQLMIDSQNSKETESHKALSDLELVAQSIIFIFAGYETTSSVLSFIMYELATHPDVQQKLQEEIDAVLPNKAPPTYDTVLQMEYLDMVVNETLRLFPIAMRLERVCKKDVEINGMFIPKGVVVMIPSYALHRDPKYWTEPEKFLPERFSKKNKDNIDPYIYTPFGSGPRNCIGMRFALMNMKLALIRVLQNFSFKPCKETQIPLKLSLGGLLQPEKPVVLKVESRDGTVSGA
Structure (SMILES),"activity, negative = inhibition",AC50
CON(C)C(=O)c1nnc2c(n1)[nH]c1ccccc12,-23% [at 11.4 µM],
Cc1ccc(NC(=O)c2cc(Cl)nc3ccccc23)cc1,,10 µM (active)
O=C(O)CCCc1ccc2ccccc2c1,-5.59% [at 11.4 µM],
O=S(=O)(C[C@H](O)C(Cl)(Cl)Cl)NNc1ccccc1,-15.6% [at 11.4 µM],
CCS(=O)(=O)c1ccc(C(=O)Nc2ccccc2)c(Cl)c1Cl,,5.01 µM (active)
C[C@@](N)(C(=O)O)c1ccc(P(=O)(O)O)cc1,-11.3%,
COC(=O)c1c(-c2ccccc2)csc1NC(=O)CSc1ncnc2sc(C)c(C)c12,,8.91 µM (active)
O=C(CSc1nnc(-c2ccncc2)n1Cc1ccccc1)Nc1nccs1,-23.1% [at 2.29 µM],
CCN1CCN(CCC(=O)Nc2cccc(OC)c2)CC1,-11.5%,
Cc1ccc(NC(=O)c2ccccc2C(=O)O)cc1C,-9.2% [at 11.4 µM],
CC(=O)NCCc1ccc(O)c(O)c1,-7.98%,
N[C@H](C(=O)O)c1ccc(C(=O)O)c(O)c1,-8.41%,
O=C(c1ccc(N2CCCCC2)c([N+](=O)[O-])c1)N(Cc1ccccc1)c1ccccn1,,3.55 µM (active)
CNC(=O)[C@@H]1O[C@@H](n2cnc3c(N)ncnc32)[C@@H](O)[C@H]1O,1.94%,
COc1ccc(C(C(=O)NC2CCCCC2)N(C(=O)c2sc(C)nc2C)c2ccc(OC)cc2)cc1 (stereo not drawn),,12.6 µM (active)
COc1cccc(-c2cc(C(F)(F)F)n3ncc(S(=O)(=O)c4ccccc4)c3n2)c1,,3.98 µM (active)
Cc1ccc(C(=O)N/N=C/c2ccc([N+](=O)[O-])s2)cc1,-26.6%,
Cc1nn(C(C)C(=O)Nc2ccc(Cl)cn2)c(C)c1[N+](=O)[O-] (stereo not drawn),,15.8 µM (active)
O=P(O)(CCc1ccccc1)C(O)c1ccccc1 (stereo not drawn),2.84% [at 11.4 µM],
CCOc1cc2[nH]c(=O)n(CCC(=O)NCc3ccc(OC)cc3)c(=O)c2cc1OCC,,3.55 µM (active)
O=C1NC(=O)C(c2ccccc2[N+](=O)[O-])=C1Nc1ccc(O)c(Cl)c1,,20 µM (active)
CN(Cc1ccco1)c1ncnc2ccc(-c3ccccc3C(F)(F)F)cc12,,15.8 µM (active)

Structure (SMILES),"activity, negative = inhibition",AC50
CCOc1ccc(C(=O)Cc2cc(OC)c(OC)cc2[N+](=O)[O-])cc1,,7.94 µM (active)
CN(Cc1cnc2nc(N)nc(N)c2n1)c1ccc(C(=O)N[C@@H](CCC(=O)O)C(=O)O)cc1,-19.3%,
O=C(Nc1ccn(Cc2ccccc2F)n1)c1ccc(COc2cc(Cl)ccc2Cl)o1,,0.891 µM (active)
CCC(NC(=O)C1(C)CC1(Br)Br)c1ccc(C)cc1 (stereo not drawn),,3.98 µM (active)
Cc1ccc(C(=O)N2CCN(c3cc(=O)[nH]nc3-c3ccccc3)CC2)cc1,6.24%,
O=C(c1cnccn1)N1CCC2(CCN(Cc3nccs3)CC2)CC1,27.4%,
O=C(c1cc(C(F)(F)F)cc(C(F)(F)F)c1)N1CCC2(CC1)CCN(c1ccccn1)CC2,4.89%,
O=C(Nc1ccc(S(=O)(=O)N2CCCCC2)cc1)c1ccc(CN2CCc3ccccc3C2)cc1,11.8%,
CSc1nncc(-c2ccc(F)c(F)c2)n1,13.4%,
CN(C)c1ncc2nc(-c3cc(F)cc(F)c3)c(=O)n(CCc3ccccc3)c2n1,-13%,
C=CCSc1nc(C)cc(/C=C\c2ccccc2)c1C#N,,4.47 µM (active)
COc1cccc(CSc2nnc(C(F)(F)F)n2Cc2ccc(F)cc2)c1,,28.2 µM (active)
CN(Cc1ccccc1)S(=O)(=O)c1ccc(OCC(=O)N2CCOCC2)cc1,-0.529%,
CCCCC(=O)Nc1ccc(C)c(O)c1,9.17% [at 2.29 µM],
Nc1ncnc2c1ncn2[C@@H]1CCCO1,-2.95%,
CCN1CCCC1CNC(=O)CCNC(=O)c1cc(OC)c(OC)c(OC)c1 (stereo not drawn),-29.8%,
COc1ccc2c(c1)Cc1sc(NC(=O)c3ccco3)nc1-2,,11.2 µM (active)
Cc1cc(C)nc(SCCc2cccc[n+]2C)n1,-11% [at 11.4 µM],
CCOc1ccc2[nH]c(=O)c(CN(CCc3ccccc3)C(=O)N3CCOCC3)cc2c1,,7.94 µM (active)
CCCC(=O)Nc1cccc(Oc2nc(C)cc(C)c2C#N)c1,,14.1 µM (active)
Clc1ccc(CN2CCCN(Cc3ccc(Cl)cc3)C2c2cc3ccccc3c3ccccc23)cc1,-6.95% [at 11.4 µM],
